{"source": "PubChem BioAssay AID2551", "about": "(National Center for Advancing Translational Sciences (NCATS), 2010)", "note": "The whole screen tested about 310,000 compounds, of which about 17,000 (5.5%) were called active. About 11% were inconclusive and are not listed. The sample holds actives, similar compounds and a random draw of the others, so the mix is not that of the screen. Calls come from the whole dose curve; as a rule, active = well fitted inhibition curve with a large enough effect; inconclusive = small, poorly fitted or top-dose-only effect, or effect the other way; inactive = no such curve, though single readings can be large or run the other way. % is set by controls: 0 for no effect and ±100 for the full control effect; potency is the fitted concentration of half-maximal effect."}
{"target": "Nuclear receptor ROR-gamma (Mus musculus) (UniProt P51450)", "sequence (P51450 whole entry, looked up, the tested form may be a part)": "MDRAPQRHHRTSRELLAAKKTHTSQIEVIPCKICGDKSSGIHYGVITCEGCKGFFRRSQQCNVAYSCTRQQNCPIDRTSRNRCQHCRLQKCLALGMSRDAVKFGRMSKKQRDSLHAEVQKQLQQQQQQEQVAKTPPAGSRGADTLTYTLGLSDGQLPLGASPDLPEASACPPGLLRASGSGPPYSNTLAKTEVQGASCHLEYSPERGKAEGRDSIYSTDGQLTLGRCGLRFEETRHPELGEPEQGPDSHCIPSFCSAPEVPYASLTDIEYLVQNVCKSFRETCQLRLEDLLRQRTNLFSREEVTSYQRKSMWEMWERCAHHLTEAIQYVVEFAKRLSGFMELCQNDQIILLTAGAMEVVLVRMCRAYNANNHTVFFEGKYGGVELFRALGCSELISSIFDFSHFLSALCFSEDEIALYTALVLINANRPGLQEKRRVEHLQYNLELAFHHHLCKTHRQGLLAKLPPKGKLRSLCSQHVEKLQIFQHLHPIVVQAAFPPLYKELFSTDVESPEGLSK", "test": "qHTS for inhibitors of ROR gamma transcriptional activity; note: nearly all actives have a fitted effect of over 60% in size", "conditions": "Drosophila S2 Gal4-RORgamma UAS-luciferase reporter, 20 h; series mostly up to 53.6 µM; activity change, negative = inhibition: at the top concentration", "source_text": "NIH Molecular Libraries Probe Production Network [MLPCN] NIH Chemical Genomics Center [NCGC] MLPCN Grant: R03 DA026211-01 Assay Provider: Dan Littman, New York University Assay Overview: The retinoic acid-related orphan receptor (ROR) gamma is a transcription factor that has a central role in the differentiation of Th17 cells, a subset of T helper cells that secrete the inflammatory cytokines IL-17, IL-17F, and IL-22. Th17 cells have been implicated in graft versus host disease, autoimmune disease and asthma. ROR gamma is induced in naive T helper cells in the presence of TGF-beta combined with IL-6, IL-21, or IL-23, and thereafter directs the expression of the Th17 lineage cytokines. To study the mechanism of action of ROR gamma, an insect cell-based assay was screened. This Drosophila Schneider cell line was stably transfected with two vectors: a gene expressing a fusion of the Gal4 DNA binding domain and ROR gamma transactivation domain under the control of the metallothionine promoter and a Photinus luciferase reporter regulated by the Gal4 binding site enhancer, UAS. […] Small molecule inhibitors of ROR gamma activity are detected by a decrease in luciferase reporter activity.\nAssay Protocol Summary: For screening, 600 cells in 4 uL/well were dispensed into white solid 1536-well plates (Grenier) using a solenoid-based dispenser. Following transfer of 23 nL compound or DMSO vehicle by a pin tool, the plates were incubated 1 hr at ambient temperature, and 1 uL/well copper sulfate (700 uM final concentration) was added. The plates were centrifuged 15 s at 1000 RPM and incubated 20 hr at ambient temperature. After addition of 1.5 uL Photinus luciferase detection reagent, the plates were incubated 10 min at ambient temperature and then read by an ViewLux (Perkin Elmer) to detect luminescence. Keywords: NIH Roadmap, MLPCN, MLI, MLSMR, qHTS, NCGC, qHTS, nuclear hormone receptor, retinoic acid-related orphan receptor, ROR gamma"}
{"smiles": "C/C(=N/NC(=S)Nc1ccccc1)c1ccc2c(c1)OCO2", "Potency": "1.26 µM (active)"}
{"smiles": "Cc1ccc2c(c1)C(c1ccccc1)N(C(=O)c1ccc(F)cc1)CC(=O)N2", "note": "(stereo not drawn)", "activity change, negative = inhibition": "11.4% (inactive)"}
{"smiles": "COc1ccc2oc(C(=O)NCc3ccco3)c(C)c2c1", "activity change, negative = inhibition": "3.55% (inactive)"}
{"smiles": "O=C(Nc1cn(-c2ccccc2)nc1-c1ccccc1)c1ccccc1", "activity change, negative = inhibition": "28.8% (inactive)"}
{"smiles": "COCCCNC(=S)NCCNc1nc2cc(C)c(C)cc2cc1C#N", "Potency": "15.8 µM (active)"}
{"smiles": "CC(=C/c1ccccc1)/C=N/NC(=O)c1cc(C)oc1C", "Potency": "7.08 µM (active)"}
{"smiles": "CCCCCc1ccc(-c2ccc(OCC)cc2)nc1", "activity change, negative = inhibition": "-33.7% (inactive)"}
{"smiles": "COc1ccc(C(C)NC(=O)C23CC4CC(CC(C4)C2)C3)cc1", "note": "(stereo not drawn)", "activity change, negative = inhibition": "7.13% (inactive)"}
{"smiles": "Cc1ccc(C(C(=O)NCC2CCCO2)N(C(=O)c2snc(C(N)=O)c2N)c2ccc(C(C)C)cc2)o1", "note": "(stereo not drawn)", "activity change, negative = inhibition": "40.4% (inactive)"}
{"smiles": "COc1ccc(S(=O)(=O)N2CCC(C(=O)N3CCCC3)CC2)cc1C", "activity change, negative = inhibition": "8.84% (inactive)"}
{"smiles": "CCOC(=O)C1C(c2ccc(O)cc2)NC(=O)NC1(O)C(F)(F)F", "note": "(stereo not drawn)", "activity change, negative = inhibition": "1.82% (inactive)"}
{"smiles": "CCN(CC)c1ccc(C(=O)Nn2c(C)nc3ccccc3c2=O)cc1", "activity change, negative = inhibition": "-16.6% (inactive)"}
{"smiles": "COc1ccc(/C=N/NC(=O)Cn2cc(C(F)(F)F)ccc2=O)cc1", "activity change, negative = inhibition": "-22.5% (inactive)"}
{"smiles": "CC(=O)Nc1cccc(NC(=O)c2c(-c3ccccc3)noc2C)c1", "activity change, negative = inhibition": "-2.25% (inactive)"}
{"smiles": "CCc1ccc(C(CNc2nc(C(F)(F)F)nc3ccccc23)N(C)C)cc1", "note": "(stereo not drawn)", "activity change, negative = inhibition": "-35.8% (inactive)"}
{"smiles": "Cc1cc(C)c2nc(NC(=O)c3ccc4c(c3)OCO4)sc2c1", "Potency": "0.251 µM (active)"}
{"smiles": "O=C(O)/C=C/c1ccc2c(c1)OCCO2", "activity change, negative = inhibition": "-3.92% (inactive)"}
{"smiles": "O=C(c1cc(-c2ccc(Cl)cc2)on1)N1CCN(c2ccccc2)CC1", "activity change, negative = inhibition": "-6.49% (inactive)"}
{"smiles": "COc1ccccc1/C=C1\\SC(=O)N(CCC(=O)N(C)C2CCS(=O)(=O)C2)C1=O", "note": "(stereo not drawn)", "activity change, negative = inhibition": "-41.4% (inactive)"}
{"smiles": "O=C(CCS(=O)(=O)c1ccccc1)NC1CCCC1", "activity change, negative = inhibition": "3.1% (inactive)"}
{"smiles": "Cc1nn2c(=O)cc(COC(=O)c3ccc(NC(=O)C(C)(C)C)cc3)nc2s1", "activity change, negative = inhibition": "10.3% (inactive)"}
{"smiles": "O=C1CCC(C(=O)N2CCC(O)(c3ccccc3)CC2)CN1CCc1ccccc1", "note": "(stereo not drawn)", "activity change, negative = inhibition": "1.71% (inactive)"}
{"smiles": "COc1cc(/C=N/N2CCN(c3ccccc3)CC2)ccc1OC(C)=O", "activity change, negative = inhibition": "22.3% (inactive)"}
{"smiles": "CCn1c(C(O)c2cc(OC)ccc2OC)nc2ccccc21", "note": "(stereo not drawn)", "activity change, negative = inhibition": "-4.76% (inactive)"}
{"smiles": "CCSc1nc(O)c(C(c2cccc(OC)c2)c2c(O)nc(SCC)[nH]c2=O)c(=O)[nH]1", "activity change, negative = inhibition": "-12.8% (inactive)"}
{"smiles": "COCCCNC(=S)NNC(=O)C(O)(c1ccccc1)c1ccccc1", "activity change, negative = inhibition": "-39.9% (inactive)"}
{"smiles": "CCOc1ccc(-c2noc(CCC(=O)NC3CCCC3)n2)cc1OC", "activity change, negative = inhibition": "13.1% (inactive)"}
{"smiles": "COC(=O)c1c(C)[nH]c(C(=O)NCCc2ccc(S(N)(=O)=O)cc2)c1C", "activity change, negative = inhibition": "24.7% (inactive)"}
{"smiles": "O=C(NN=C1CCC(=NNC(=O)c2cccnc2)CC1)c1cccnc1", "activity change, negative = inhibition": "-37.9% (inactive)"}
{"smiles": "Cc1cc(=O)oc2c3c(cc(OCC(=O)NCc4ccccn4)c12)OC(C)(C)CC3", "activity change, negative = inhibition": "5.08% (inactive)"}
{"smiles": "COc1ccc(S(=O)(=O)/N=C2\\C=C(NS(=O)(=O)c3ccccc3)C(=O)c3ccccc32)cc1", "activity change, negative = inhibition": "-36.9% (inactive)"}
{"smiles": "COc1ccccc1NC(=O)c1ccc(N2CC3CC(C2)c2cccc(=O)n2C3)c(NC(=O)c2cccnc2)c1", "note": "(stereo not drawn)", "activity change, negative = inhibition": "-1.66% (inactive)"}
{"smiles": "COc1cccc(N(CC(=O)NCc2ccccc2)C(=O)CCC(=O)Nc2nccs2)c1", "activity change, negative = inhibition": "-25.1% (inactive)"}
{"smiles": "O=C(Nc1nnc(C2CC2)s1)c1ccccn1", "Potency": "1.12 µM (active)"}
{"smiles": "Cc1cccc(-c2noc(CCC(=O)NC3CCCC3)n2)c1", "activity change, negative = inhibition": "7.56% (inactive)"}
{"smiles": "COc1cc(C(=O)NC2CCN(Cc3ccccc3)CC2)cc(Cl)c1OC(C)C", "activity change, negative = inhibition": "-13.7% (inactive)"}
{"smiles": "Cc1nnc(SCC(=O)NCc2ccccc2)s1", "activity change, negative = inhibition": "30.7% (inactive)"}
{"smiles": "CCn1c(SCC(=O)Nc2ccc(Br)cc2)nc2sc3c(c2c1=O)CCN(C)C3", "activity change, negative = inhibition": "39% (inactive)"}
{"smiles": "COC(=O)c1ccc(NC(=O)CSc2nc(N)c(NC(=O)c3ccc(Br)o3)c(=O)[nH]2)cc1", "activity change, negative = inhibition": "5.56% (inactive)"}
{"smiles": "O=C(Nc1ccccc1)C1CC(=O)n2c(nc3ccccc32)N1", "note": "(stereo not drawn)", "activity change, negative = inhibition": "-22% (inactive)"}
{"smiles": "O=C(Cc1ccccc1F)NC1CCSc2ccccc21", "note": "(stereo not drawn)", "activity change, negative = inhibition": "-33.8% (inactive)"}
{"smiles": "Cc1cccc(NC(=O)C2CCN(C(=O)NC3CCCCC3)CC2)c1", "activity change, negative = inhibition": "-25.8% (inactive)"}
{"smiles": "Cc1ccc(CC2S/C(=C(/C#N)C(=O)N3CCOCC3)N(c3ccccc3)C2=O)cc1", "note": "(stereo not drawn)", "activity change, negative = inhibition": "8.39% (inactive)"}
{"smiles": "CSc1ncc(Cl)c(C(=O)Nc2cc(C)ccc2C)n1", "activity change, negative = inhibition": "1.49% (inactive)"}
{"smiles": "O=C(C1CCCN(S(=O)(=O)c2ccc([N+](=O)[O-])cc2)C1)N1CCCCC1", "note": "(stereo not drawn)", "activity change, negative = inhibition": "17.1% (inactive)"}
{"smiles": "CCCn1c(C(C)Nc2nc(-c3ccc(C)cc3)cs2)nc2cc(Cl)c(N3CCCCC3)cc21", "note": "(stereo not drawn)", "Potency": "7.08 µM (active)"}
{"smiles": "COc1ccc(NS(=O)(=O)c2ccc(Oc3c(C#N)cccc3C#N)cc2)cc1", "Potency": "7.94 µM (active)"}
{"smiles": "Cc1cc(=O)oc2c(C)c(OC(C)C(=O)NC3CCN(Cc4ccccc4)CC3)ccc12", "note": "(stereo not drawn)", "activity change, negative = inhibition": "0.702% (inactive)"}
{"smiles": "O=C(NC(Cc1ccccc1)C(=O)O)/C(=C\\c1ccccc1)NC(=O)c1ccco1", "note": "(stereo not drawn)", "activity change, negative = inhibition": "-19.7% (inactive)"}
{"smiles": "O=C(NNS(=O)(=O)c1ccc([N+](=O)[O-])cc1)C1CCCCC1", "activity change, negative = inhibition": "-7.5% (inactive)"}
{"smiles": "CC(=O)N(OCc1ccc(OC(C)C)c(Cl)c1)C(C)=O", "activity change, negative = inhibition": "11% (inactive)"}
{"smiles": "CC(=O)Nc1cccc(NC(=O)CSc2nccn2Cc2ccc(F)cc2)c1", "activity change, negative = inhibition": "-10.8% (inactive)"}
{"smiles": "Cc1n[nH]c(=O)n1-c1ccc(C(C)C)cc1", "activity change, negative = inhibition": "0.121% (inactive)"}
{"smiles": "Nn1cnnc1N/N=C/c1cc([N+](=O)[O-])c(Cl)cc1Cl", "Potency": "11.2 µM (active)"}
{"smiles": "Cc1nonc1NC(=O)c1oc2ccccc2c1C", "activity change, negative = inhibition": "-0.26% (inactive)"}
{"smiles": "Oc1c(C(c2ccccn2)N2CCOCC2)ccc2cccnc12", "note": "(stereo not drawn)", "Potency": "1.26 µM (active)"}
{"smiles": "CCOC(=O)c1cnc(-c2ccccc2)nc1Oc1ccc(C)cc1", "activity change, negative = inhibition": "-0.933% (inactive)"}
{"smiles": "Cc1ccccc1N1CCN(CC(=O)NCc2ccc(Cl)cc2)CC1", "activity change, negative = inhibition": "27.3% (inactive)"}
{"smiles": "COc1cccc(CNC(=O)COc2cc(O)c3c(c2)OC(C)(C)CC3=O)c1", "activity change, negative = inhibition": "4.48% (inactive)"}
{"smiles": "Nc1c(Cl)cc(-c2csc(N3CCCC3c3nc4cc(Cl)c(Cl)cc4n3CCOCCO)n2)cc1Cl", "note": "(stereo not drawn)", "Potency": "14.1 µM (active)"}
{"smiles": "CN(C(=O)CC1C(=O)NCCN1Cc1ccc2ccccc2c1)C1CCOCC1", "note": "(stereo not drawn)", "activity change, negative = inhibition": "-9.24% (inactive)"}
{"smiles": "Oc1c(Cl)cc(Cl)c(Cl)c1Cc1c(O)c(Cl)cc(Cl)c1Cl", "Potency": "5.62 µM (active)"}
{"smiles": "Fc1ccccc1/C=C1\\CCCC2=C1Nc1ncnn1C2c1ccccc1F", "note": "(stereo not drawn)", "Potency": "2.82 µM (active)"}
{"smiles": "O=C(COc1ccc(-c2ccccc2)cc1)NN=C1CCCC1", "activity change, negative = inhibition": "-25.1% (inactive)"}
{"smiles": "CCOc1ccccc1NC(=O)NC1CCCCCCC1", "activity change, negative = inhibition": "-21.3% (inactive)"}
{"smiles": "CC(=O)NCCc1nc2cc(NC(=O)c3ccccc3)ccc2n1C", "activity change, negative = inhibition": "-25.2% (inactive)"}
{"smiles": "COc1ccc(N2CCN(C(=O)c3ccc(N4CCCCS4(=O)=O)cc3)CC2)cc1", "activity change, negative = inhibition": "29.1% (inactive)"}
{"smiles": "CCCc1[nH]nc2c1C(c1ccc(Br)s1)C(C#N)=C(N)O2", "note": "(stereo not drawn)", "Potency": "12.6 µM (active)"}
